Assay outcomes (PubChem)
HT1080-NT tox – kills 2HG-producing HT-1080-NT fibrosarcoma cells. HT-1080-NT fibrosarcoma viability, CellTiter-Glo ATP luminescence, 48 h. Potency, µM (top dose mostly 46.1 µM), inactives show at the highest dose activity, negative = less viability, usual class: cytotoxic. actives 1.6% (n = 360,000);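 also: NT is the 2HG producing partner of a matched IDH1 knockdown line; potency is read from the fitted curve at half-maximal effect; 0% = DMSO-treated cells and -100% = media-only wells without cells; nearly all actives have a fitted effect of over 55% in size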
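Read-out is CellTiter-Glo luminescence after 10 minutes at room temperature, following 48 hours' compound treatment of HT-1080-NT cells (750 cells/well, RPMI, 5% FBS, 37 degrees C).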
HT1080 IDH1KD tx – HT-1080 IDH1 knockdown cell toxicity (counter line); actives 2% (n = 360,000); Potency, µM (top dose mostly 46.1 µM), for the others: top-dose activity, negative = toxicity, hits mostly cytotoxic; HT-1080 IDH1 knockdown viability, ATP luminescence, 48 h;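 also: potency is read from the fitted curve at half-maximal effect; 0% = DMSO wells and -100% = cell-free medium wells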
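After a 2 h attachment period, IDH1KD HT-1080 cells took pin-transferred compound for 48 h at 37 °C; ATP-based luminescence after 10 min room-temperature reagent incubation reported viability.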
IL1B secr inh – inhibitors of inflammasome signaling (IL-1 beta secretion) | activity change, % at 57.5 µM | THP-1 LPS/ATP IL-1B secretion, AlphaLISA, 16 h; active compounds read low | actives 4.7% (n = 360,000); in the data active = activity change below about -50%; inconclusive = mostly about -30% to -49%
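THP-1 cells pretreated 1 hr with compounds (up to 57.5 uM final), then stimulated with LPS (250 ng/mL final) plus ATP (1.25 mM final); secreted IL-1B measured by AlphaLISA after 16 hr, decreased signal indicating inhibition.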
TDP1 cell noCPT – qHTS for Inhibitors of human tyrosyl-DNA phosphodiesterase 1 (TDP1): qHTS in cells in absence of CPT; DT40 Tdp1-/- hTDP1 cells, no CPT, ATP luminescence, 48 h; Potency, µM (series often up to 46.2 µM), inactives show at the highest dose activity change, negative = growth inhibition, actives largely listed as inhibitors; actives 15% (n = 420,000); also: potency is read from the fitted curve at half-maximal effect; nearly all actives have a fitted effect of over 55% in size
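Stably hTDP1-transfected Tdp1-null chicken DT40 cells were treated with library compounds minus camptothecin and grown for at least 48 hr at 37 °C, after which cellular ATP was quantified by luminescence.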
DT40 TDP1 CPT – growth inhibition of DT40 Tdp1-/-;hTDP1 cells with camptothecin (screen for TDP1 inhibitors) | chicken DT40 Tdp1-/-;hTDP1 cells + 20 nM CPT, ATP luminescence, 48 h | Potency, µM (highest dose often 46.2 µM), without a hit: at the top dose activity change, negative = growth inhibition, usual class: inhibitors | actives 12% (n = 420,000) | AID 686979; also: potency is read from the fitted curve at half-maximal effect; nearly all actives have a fitted effect of over 55% in size
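Chicken DT40 Tdp1-/- cells stably complemented with human TDP1 were seeded at 400 cells/well in medium containing 20 nM camptothecin, exposed to pin-transferred compounds, and grown at 37 °C for at least 48 hr. Viability was read as ATP luminescence.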
Numbers without * were called inactive; ? = inconclusive; · = not tested or not shown; ! = not active in a repeat. This is a sample that favours compounds with a hit; in the whole collection about 19% have one here. Unless noted, calls follow the shape of the dose curve; as a rule, active = well fitted curve in the direction sought with a large enough effect; inconclusive = small, poorly fitted or top-dose-only effect, or another doubt; inactive = no such curve, though single readings can be large; an effect the other way counts as inactive or inconclusive. Unless noted, % is scaled to controls: 0 for no effect and ±100 for the full control effect.

SMILES	HT1080-NT tox	HT1080 IDH1KD tx	IL1B secr inh	TDP1 cell noCPT	DT40 TDP1 CPT
COc1ccc(C(=O)O/N=C2\C(=O)N(C)c3ccccc32)cc1	0%	7%	2	5.8µM*	7.3µM*
COCCNC(=O)CN1C(=O)NC(c2ccccc2)(c2ccccc2)C1=O	-11%	-1%	38	10%	-1%
CCOC(=O)[C@H]1[C@H]2COc3ccc(OC)cc3[C@@H]2N2C(=O)CN(Cc3ccc(F)cc3)C(=O)[C@@]12C	-1%	-1%	12	?	?
OC(CNCCc1ccc(C(F)(F)F)cc1)COC(c1ccccc1)c1ccccc1 (stereo not drawn)	?	?	-69*	?	18µM*
CC(C)OC(=O)c1ccc(NC(=S)NC(=O)c2cncc(Br)c2)cc1	8%	0%	26	?	-42%
COC(=O)C1OCOC2C(C(=O)OC)OCOC12 (stereo not drawn)	9%	19%	14	-7%	1%
COc1ccccc1CN1CCCC2(CCN(S(=O)(=O)c3ccccc3)CC2)C1	·	·	·	-8%	-3%
N#Cc1c(NC(=O)c2cnccn2)sc2c1CCCC2	-20%	-24%	-7	12µM*	9.2µM*
COC(=O)c1ccccc1NC(=O)N1c2ccccc2Sc2ccccc21	-16%	-26%	-17	?	18µM*
C1=Cc2ccccc2/C1=C/c1ccc(/C=C2\C=Cc3ccccc32)cc1	·	·	·	6%	8%
CC(C)(C)OC(=O)[C@H](Cc1ccccc1)NC(=O)c1[nH]cnc1C(=O)N[C@@H](Cc1ccccc1)C(=O)OCc1ccccc1	-16%	-17%	0	23µM*	16µM*
O=C(COc1ccccc1Cl)N1CCN(c2ccc([N+](=O)[O-])c(N3CCOCC3)c2)CC1	-18%	-21%	-9	16µM*	?
CCCOc1ccc(NC(=O)CC2C(=O)N(c3ccccc3)C(=O)N2Cc2ccc(F)cc2)cc1 (stereo not drawn)	·	·	·	21µM*	16µM*
Cc1ccc(/C=C2\CCC(C3CCCC3)C2=O)cc1 (stereo not drawn)	11%	0%	5	3%	1%
C(=N\Nc1nc2ccccc2[nH]1)/c1ccncc1	18%	16%	-22	-27%	2%
O=C(Nc1ccccc1N1CCN(C(=O)c2ccc(Cl)cc2)CC1)c1cccc(F)c1	-9%	-15%	-55*	?	?
O=C(COc1ccc(Cl)cc1)Nc1nnc(-c2ccc3c(c2)CCCC3)o1	19%	9%	15	5.8µM*	-4%
CCOC(=O)c1c(-c2ccc(C)cc2)csc1NC(=O)c1cc(-c2ccc(Cl)cc2)on1	·	·	·	0%	-6%
CCc1cccc(NC(=O)CC2Oc3ccc(C)cc3NC2=O)c1 (stereo not drawn)	·	·	·	0%	-9%
COc1cc(CNC(=O)c2ccc3nc(CCc4ccccc4)oc3c2)cc(OC)c1OC	·	·	·	21µM*	21µM*
Cc1ccc(Cl)cc1NC(=O)Cn1nnc2sc3c(c2c1=O)CCC(C(C)(C)C)C3 (stereo not drawn)	·	·	·	4.1µM*	7.3µM*
CC(Nc1ccc(Cl)cc1)C(=O)NN (stereo not drawn)	-1%	0%	3	10%	-4%
N#C/C(=C\c1ccc(-c2ccc(Br)cc2)o1)C(=O)NCCc1c[nH]c2ccccc12	-24%	-27%	-61*	?	?
COc1ccc(Cl)cc1C(=O)Nc1sc2c(c1C(=O)OC(C)C)CCCC2	·	·	·	-8%	-11%
O=C(NCCc1ccccc1)c1ccc2c(c1)CCN2S(=O)(=O)c1ccccc1	·	·	·	15µM*	21µM*
SMILES	HT1080-NT tox	HT1080 IDH1KD tx	IL1B secr inh	TDP1 cell noCPT	DT40 TDP1 CPT
COc1ccccc1NC(=O)Nc1nc(CC(=O)NCc2ccc(F)cc2)cs1	-8%	-15%	-12	16µM*	9.2µM*
Cc1ccc(S(=O)(=O)N2[C@H](CC(=O)c3ccc(F)cc3)OC[C@@H]2C)cc1	2%	-16%	16	?	?
O=C(NCCc1ccccc1)C1CCC(Cn2c(=O)c3ccccc3n(Cc3cccc(Cl)c3)c2=O)CC1 (stereo not drawn)	19%	25%	25	15µM*	?
COc1ccc(NC(=O)N(C)[C@H]2C[C@H]3c4[nH]c5ccc(-c6ccc7c(c6)OCO7)cc5c4CCN3C[C@H]2[C@H](C)O)cc1	23µM*	23µM*	-12	10µM*	8.2µM*
O=C(c1ccc(Cl)c(S(=O)(=O)N2CCCC2)c1)N1CCN(c2ccc(F)cc2)CC1	-19%	-3%	-24	13µM*	?
CC(C)c1nn2c(=O)cc(COC(=O)c3ccco3)nc2s1	·	·	·	20%	-16%
CCc1cccc(CC)c1NC(=O)c1ccc2c(c1)CCN2S(=O)(=O)c1ccccc1	·	·	·	0%	0%
CCCCC(CC)CO (stereo not drawn)	-7%	3%	-12	-4%	?
CCc1ccc(C2c3[nH]c4ccccc4c3CCN2C(=O)c2cc[n+]([O-])cc2)cc1 (stereo not drawn)	?	?	13	16µM*	26µM*
COc1ccccc1NC(=O)c1ccccc1NC(=O)c1cccs1	0%	-9%	-16	?	23µM*
O=C(Cc1ccc(Cl)cc1)Nc1ccncc1	-9%	?	2	9.2µM*	12µM*
COc1ccc(-c2nc(-c3ccccc3)nc(Cl)c2C#N)cc1	-16%	2%	-13	10µM*	?
CC(C)c1ccc(NC(=O)CCS(=O)(=O)c2cccc3nonc23)cc1	-7%	-5%	1	23µM*	16µM*!
CCOC(=O)c1c(CN2CCCCC2)n(C)c2cc(Br)c(O)cc12	0%	-6%	11	9.2µM*	2.3µM*
CC1CCCN(c2cc3c(cc2F)c(=O)c(S(=O)(=O)c2cccc(Cl)c2)cn3C)C1 (stereo not drawn)	·	·	·	23µM*	?
CCCCCCCCCC[N+](C)(C)CC/C=C1/c2ccccc2Sc2ccc(Cl)cc21	?	?	-30	3.7µM*	5.2µM*
COc1ccc(CC(=O)N2CCN(c3ccccc3OC)CC2)cc1OC	-7%	2%	0	-17%	0%
COc1ccc(-c2cn3c(n2)sc2cc(C(=O)NCc4ccccc4OC)ccc23)cc1	·	·	·	?	-8%
Cc1ccc(CSc2nnc([C@@H]3CCCN3C(=O)OC(C)(C)C)o2)cc1	9%	2%	1	?	?
CCCCN(C=O)c1c(CC)nc2ccc(C(=O)N3CCN(c4ccccc4)CC3)cn12	0%	-5%	-1	?	?
Cc1cc(/C=N/NC(=O)c2cccs2)c(C)n1-c1ccccc1	?	?	-5	13µM*	16µM*
